Screens as filed in PubChem BioAssay.
An excerpt weighted towards active compounds, which were near 12% of everything screened.
HP1b chromo inh: blocks HP1-beta chromodomain binding to methylated histone tails | P83916 | AlphaScreen HP1-beta / biotin-H3K9me3 peptide binding | Potency, µM (top dose mostly 114 µM), for inactives: at the top dose activity change, negative = inhibition, hits mostly inhibitors | hit rate 0.56% among 390,000; also: potency is read from the fitted curve at half-maximal effect; nearly all actives have a fitted effect of over 70% in size
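Compound inhibition of the preformed complex between 50 nM HP1-beta and 50 nM biotinylated H3K9me3 peptide was read by AlphaScreen. Buffer was PBS pH 7.4 with 0.01% Tween-20. Incubations ran 30 min at room temperature, with 10 ug/mL donor/acceptor beads.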
G9a block: blocks human histone lysine methyltransferase G9a; Potency, µM (highest dose often 102 µM), inactives show at the highest dose activity, negative = inhibition, usual class: inhibitors; Q96KQ7; hit rate 8.8% among 350,000; AID 504332; G9a H3K9 monomethylation, AlphaScreen, 2 h; also: potency is read from the fitted curve at half-maximal effect; % is scaled to controls: 0 for no effect and ±100 for the full control effect; nearly all actives have a fitted effect of over 75% in size
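Methyltransferase reactions run at room temperature for 2 h (20 nM enzyme, 500 nM biotin-H3K9 peptide, 20 uM SAM) after a 15 min compound preincubation; product detected by AlphaScreen beads and anti-H3K9me1 antibody.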
PI5P4K alpha inh: inhibitors of human PI5P4K alpha; AID 652105; P48426; hit rate 1.2% among 330,000; max response, %; PI5P4Kalpha enzyme, ADP-Glo luminescence, 60 min; hits give low values; active = max response of -50% or lower; inconclusive = between -30% and -50%; inactive = -30% or higher; also: value at the top dose of about 77 µM; % is scaled to controls: 0 for no effect and ±100 for the full control effect
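Quantitative HTS of the MLSMR library against PI5P4Kalpha with substrate. ATP added last at 5 microM final; room temperature, 60 minutes. Remaining ATP depleted, ADP converted and read as luminescence.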
JMJD2A Tudor inh: inhibitors of human JMJD2A Tudor domain | O75164 | AlphaScreen JMJD2A-Tudor / H3K4me3 peptide binding | Potency, µM (series often up to 114 µM), for the others: at the top dose activity change, negative = inhibition, actives largely listed as inhibitors | hit rate 4.4% among 390,000 | AID 504339; also: potency is read from the fitted curve at half-maximal effect; % is scaled to controls: 0 for no effect and ±100 for the full control effect; nearly all actives have a fitted effect of over 50% in size
Target sequence (O75164 whole entry, looked up, the tested form may be a part): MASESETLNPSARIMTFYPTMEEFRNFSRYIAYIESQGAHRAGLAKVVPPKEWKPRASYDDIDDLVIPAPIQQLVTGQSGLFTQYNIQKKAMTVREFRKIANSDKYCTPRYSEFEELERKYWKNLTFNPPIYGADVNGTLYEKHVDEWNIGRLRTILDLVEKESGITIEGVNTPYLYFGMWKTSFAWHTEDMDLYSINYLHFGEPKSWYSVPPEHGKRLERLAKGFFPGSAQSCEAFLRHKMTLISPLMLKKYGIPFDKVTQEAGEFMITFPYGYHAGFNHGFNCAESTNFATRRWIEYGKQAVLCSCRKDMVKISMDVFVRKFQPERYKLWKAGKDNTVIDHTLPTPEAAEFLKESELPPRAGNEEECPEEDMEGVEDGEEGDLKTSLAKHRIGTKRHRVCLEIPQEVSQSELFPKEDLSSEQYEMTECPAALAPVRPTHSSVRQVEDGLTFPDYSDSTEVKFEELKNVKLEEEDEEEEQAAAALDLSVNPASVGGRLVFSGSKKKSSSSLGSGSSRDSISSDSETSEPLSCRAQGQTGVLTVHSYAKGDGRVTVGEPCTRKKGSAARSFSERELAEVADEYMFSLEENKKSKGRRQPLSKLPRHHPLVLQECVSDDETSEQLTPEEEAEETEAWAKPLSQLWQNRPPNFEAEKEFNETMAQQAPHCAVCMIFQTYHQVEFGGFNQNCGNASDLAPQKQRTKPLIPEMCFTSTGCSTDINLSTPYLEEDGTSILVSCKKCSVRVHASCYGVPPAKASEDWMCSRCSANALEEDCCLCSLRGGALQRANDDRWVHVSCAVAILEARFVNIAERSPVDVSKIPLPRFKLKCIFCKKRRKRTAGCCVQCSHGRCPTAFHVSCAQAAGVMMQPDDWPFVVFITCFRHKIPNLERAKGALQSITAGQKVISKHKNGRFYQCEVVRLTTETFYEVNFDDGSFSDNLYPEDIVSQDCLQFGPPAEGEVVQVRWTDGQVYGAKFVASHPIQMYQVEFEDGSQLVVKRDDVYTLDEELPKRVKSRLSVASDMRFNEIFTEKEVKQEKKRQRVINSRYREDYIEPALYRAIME
PLK1 PBD block: inhibitors of human PLK1 polo-box domain binding; Plk1 PBD binding of FITC phosphopeptide, fluorescence polarization; Potency, µM, inactives show max response, negative = inhibition, usual class: inhibitors; hit rate 2.8% among 360,000; AID 720504; also: potency is read from the fitted curve at half-maximal effect; series mostly up to about 57 µM; % is scaled to controls: 0 for no effect and ±100 for the full control effect; nearly all actives have a fitted effect of over 65% in size
BAZ2B inh: blocks human BAZ2B; AlphaScreen BAZ2B-H3K14Ac peptide displacement; AID 504333; Q9UIF8; hit rate 4.4% among 360,000; Potency, µM (doses to about 114 µM), for the others: at the top dose activity change, negative = inhibition, usual class: inhibitors; also: potency is read from the fitted curve at half-maximal effect; % is scaled to controls: 0 for no effect and ±100 for the full control effect; nearly all actives have a fitted effect of over 60% in size
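AlphaScreen displacement: compounds (up to 110uM) incubated 30 min at room temperature with a preformed 50 nM BAZ2B/50 nM biotinylated H3K14Ac peptide complex in PBS pH 7.4 with Tween-20. Donor and acceptor beads at 10 ug/mL final added, 20 min light-protected before reading.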
* marks the source's active call; other numbers are inactive results; ? = inconclusive; . = no result shown; [ ] = remark or other dose. Unless noted, calls follow the shape of the dose curve; as a rule, active = well fitted curve in the direction sought with a large enough effect; inconclusive = small, poorly fitted or top-dose-only effect, or another doubt; inactive = no such curve, though single readings can be large; an effect the other way counts as inactive or inconclusive.

SMILES	HP1b chromo inh	G9a block	PI5P4K alpha inh	JMJD2A Tudor inh	PLK1 PBD block	BAZ2B inh
O=C(CNC(=O)c1ccco1)Nc1ccc2c(c1)OCCO2	13.9%	14.6%[0.501 µM]	0.3	-26.1%	4.9%	4.7%
CCOc1ccc(CCNC(=O)CSC(=S)N2CCCC2)cc1OCC	-4.6%	39.8µM*	-10.7	?	0.0%	6.6%
O=C(CSc1nc(C(F)(F)F)cc(=O)[nH]1)N1CCC(Cc2ccccc2)CC1	13.5%	?	-9.7	?	-17.2%	-1.1%
COc1ccc(S(=O)(=O)Nc2cc(C(=O)NCCCN3CCOCC3)ccc2N2CCOCC2)cc1	68.0%	?	-0.9	-22.0%	-12.0%	-32.3%
Cc1nc(-c2ccccc2)cn(O)c1=O	6.3%	?	0.5	28.2µM*	-8.2%	79.4µM*
CSc1nnc([C@@H]2CCCN2C(=O)OC(C)(C)C)o1	26.8%	30.8%	-2.3	-8.0%	-9.2%	13.3%
COc1ccc(N2CC(C(=O)N3CCC(c4nc5ccccc5[nH]4)CC3)CC2=O)cc1 (stereo not drawn)	22.5%	-18.1%	-9.5	-2.0%	-8.7%	1.1%
CCCc1c(C(=O)N/N=C(\C)c2ccc(CC(C)C)cc2)nnn1-c1nonc1N	.	.	13.9	.	-7.4%	.
CCN(Cc1ccccc1)C(=O)/C=C/c1ccccc1[N+](=O)[O-]	39.7%	-47.1%	-4.5	-21.3%	-9.1%	89.1µM*
CCOc1cc(/C=C(\C#N)C(=O)Nc2cccc(C(=O)O)c2)cc(Br)c1OC(=O)c1ccc(OC)cc1	?	56.2µM*	?	56.2µM*	9.47µM*	50.1µM*
O=C1N/C(=N\c2ccccn2)SC1Cc1ccc(Cl)cc1 (stereo not drawn)	0.8%	?	-2.4	25.1µM*	3.2%	-18.2%
CCCC(=O)NC(c1ccc(OC)c(OC)c1)c1cc(Cl)c2cccnc2c1O (stereo not drawn)	36.5%	.	1.2	-20.8%	2.0%	-10.8%
CC(C)Cc1ccc(-c2cc(=O)[nH][nH]2)cc1	-14.5%	.	-11.0	-11.3%[11.4 µM]	16.8µM*	-1.5%
CCn1c(=O)cc(OCC(=O)N2CCCCCC2)c2ccccc21	23.1%	23.3%[59 µM]	0.7	15.8%	-2.8%	11.0%
COc1nccnc1NS(=O)(=O)c1ccc(NC(=S)NC(=O)c2cccnc2)cc1	8.1%	50.1µM*	-6.0	-13.1%	-5.4%	?
COc1ccc(/C(=N/Nc2ncnc3ccccc23)C(=O)O)cc1	9.8%	?	?	?	-4.8%	6.0%
CCN(CC)CCCNC(=O)c1ccc(Cl)c(S(=O)(=O)Nc2ccccc2OC)c1	12.4%	?	0.2	5.3%	-4.9%	3.5%
Cn1c(=O)c(NC2CCCCC2)c2c3c(cccc31)C(=O)c1ccccc1-2	60.8%	.	12.8	13.2%	?	16.8%
CN(C)c1ccc(N=Cc2ccco2)cc1	15.8µM*	10µM*	.	28.2µM*	-10.3%	-107.8%
CCN(CC)S(=O)(=O)c1ccc2c(c1)c(=O)c(C(=O)N1CCN(c3ccccn3)CC1)cn2C	20.1%	15.2%[2.33 µM]	1.2	13.8%	-6.0%	?
COc1ccc(OCC(=O)N/N=C/c2ccc(N(C)C)cc2)cc1	2.1%	44.7µM*	-0.3	-34.0%	-7.1%	?
COc1ccc(NC(=S)NC(=O)c2cc3ccccc3o2)c(OC)c1	22.6%	10µM*	-7.9	-2.2%	1.6%	-3.5%
O=CN1c2ccccc2CSc2ccccc21	57.0%	.	-2.6	-3.2%	-1.1%	.
CCN(CC)c1ccc(NC(=O)Cn2cc3c(n2)CCCC3)c(C)c1	14.5%	10µM*	.	?	.	-27.9%
CN(C(=O)c1cccc(NC(=O)Cc2ccc(NC(=O)C3CCCN(C(=O)C4CCCC4)C3)cc2)c1)C1CC1 (stereo not drawn)	33.1%	.	-0.1	-0.7%	0.9%	.
SMILES	HP1b chromo inh	G9a block	PI5P4K alpha inh	JMJD2A Tudor inh	PLK1 PBD block	BAZ2B inh
CCOc1ccccc1CNC(=O)c1cnc2sc(N3CCCCCC3)nn2c1=O	-0.3%	26.8%[59 µM]	.	-17.3%	.	-16.7%
O=C(COC(=O)c1cccs1)Nc1nc(-c2ccccc2)cs1	32.1%	39.8µM*	-0.5	-4.5%	-18.4%	-0.4%
COc1ccc(CNC(=O)COC(=O)CCCOc2ccc(Cl)cc2Cl)cc1	42.0%	0.4%	1.4	18.8%	-4.8%	-2.3%
O=C1C=CC(=O)c2c(O)c(CO)c(CO)c(O)c21	3.16µM*	.	-89.3*	2.24µM*	9.47µM*	.
Cc1c(N2C(=O)CS/C2=N\N=C\c2ccc(Cl)cc2)c(=O)n(-c2ccccc2)n1C	13.8%	53.4%[12.7 µM]	.	-13.9%	-10.4%	4.2%
CCC(C)(C)n1nnnc1C(c1ccc(OC)c(OC)c1)N1CCN(c2ccccc2)CC1 (stereo not drawn)	4.8%	-3.7%[12.7 µM]	9.9	-18.5%	-2.9%	-10.9%
COC(=O)[C@]1(C)N[C@H](CN(C)C(C)=O)[C@@H]2C(=O)N(Cc3ccccc3)C(=O)[C@@H]21	46.0%	.	-2.4	-14.5%	-0.8%	.
CCOC(=O)C1=C(C)N=c2s/c(=C\c3ccc(OC(C)=O)cc3)c(=O)n2C1/C=C/c1ccccc1 (stereo not drawn)	27.5%	20.4%[59 µM]	-5.2	-0.7%	5.8%	12.1%
CCOc1ccc(CNc2cccc(SC)c2)cc1	44.7µM*	28.2µM*	12.6	3.16µM*	-6.6%	39.8µM*
O=C(COC(=O)c1ccc(NS(=O)(=O)c2cccs2)cc1)NCC1CCCO1 (stereo not drawn)	32.2%	1.6%	-25.9	-9.6%	-3.8%	0.9%
Cc1cc(=S)nc(-c2ccccn2)[nH]1	-3.2%	?	-7.7	?	?	?
COc1cccc(N2CCN(C3C4CC5CC(C4)CC3C5)CC2)c1 (stereo not drawn)	17.4%	50.1µM*	11.4	-11.7%	-3.8%	?
